# High-throughput results as filed in PubChem BioAssay.
# PRMT1 FP inh – inhibitors of human PRMT1. Q99873. recombinant PRMT1, activity-based probe fluorescence polarization. inhibition, % at 2.79 µM. actives 1.3% (n = 370,000);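 active = inhibition above about 21% made by adding two undisclosed values, limit read from the data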
# NOD2 RIPK2 PPI – blocks binding of human NOD2 to RIPK2 | O43353 | CHO BLA complementation NOD2-RIPK2, CCF4 ratio | inhibition, % at 4.98 µM | actives 0.38% (n = 360,000); in the data active = inhibition above about 21%;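 note: 0% = vehicle only and 100% = reference blocker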
# TLR9-MyD88 inh – blocks human TLR9 binding to MyD88; Q9NR96+Q99836; CHO BLA complementation TLR9-MyD88, CCF4 FRET ratio; inhibition, % at 4.98 µM; actives 0.21% (n = 340,000); AID 504734;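 active = inhibition above the mean over all tested compounds plus 3 SD, cut at about 21% in these data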;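 note: 0% = DMSO only wells and 100% = clavulanate BLA inhibitor control wells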
# ABHD5-PLIN5 inh – blocks binding of human ABHD5 to perilipin-5; inhibition, % at 4 µM; Split G. princeps luciferase complementation, luminescence, 4 h; actives 0.78% (n = 360,000); AID 602281;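 active = inhibition above the mean inhibition across every tested compound plus 3 SD, cut at about 22% in these data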;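 note: 0% = DMSO only wells and the 100% control is not disclosed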
# Exocytosis inh – lytic granule exocytosis inhibition; inhibition, % at 10 µM; TALL-104 LAMP-1 surface exposure, flow cytometry; cells stimulated with thapsigargin and PMA; actives 0.66% (n = 360,000);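 active = inhibition above about 55%, limit read from the data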
# TLR4-MyD88 BLA – TLR4-MyD88 interaction inhibition in cells. inhibition, % at 8.4 µM. actives 0.18% (n = 200,000). AID 861. HeLa CL3-4 TLR4/MyD88 BLA complementation, FRET ratio. O00206+Q99836; in the data active = inhibition above about 25%;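 note: 0% = vehicle and 100% = reference inhibitor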
# Target sequence (O00206 whole entry, looked up): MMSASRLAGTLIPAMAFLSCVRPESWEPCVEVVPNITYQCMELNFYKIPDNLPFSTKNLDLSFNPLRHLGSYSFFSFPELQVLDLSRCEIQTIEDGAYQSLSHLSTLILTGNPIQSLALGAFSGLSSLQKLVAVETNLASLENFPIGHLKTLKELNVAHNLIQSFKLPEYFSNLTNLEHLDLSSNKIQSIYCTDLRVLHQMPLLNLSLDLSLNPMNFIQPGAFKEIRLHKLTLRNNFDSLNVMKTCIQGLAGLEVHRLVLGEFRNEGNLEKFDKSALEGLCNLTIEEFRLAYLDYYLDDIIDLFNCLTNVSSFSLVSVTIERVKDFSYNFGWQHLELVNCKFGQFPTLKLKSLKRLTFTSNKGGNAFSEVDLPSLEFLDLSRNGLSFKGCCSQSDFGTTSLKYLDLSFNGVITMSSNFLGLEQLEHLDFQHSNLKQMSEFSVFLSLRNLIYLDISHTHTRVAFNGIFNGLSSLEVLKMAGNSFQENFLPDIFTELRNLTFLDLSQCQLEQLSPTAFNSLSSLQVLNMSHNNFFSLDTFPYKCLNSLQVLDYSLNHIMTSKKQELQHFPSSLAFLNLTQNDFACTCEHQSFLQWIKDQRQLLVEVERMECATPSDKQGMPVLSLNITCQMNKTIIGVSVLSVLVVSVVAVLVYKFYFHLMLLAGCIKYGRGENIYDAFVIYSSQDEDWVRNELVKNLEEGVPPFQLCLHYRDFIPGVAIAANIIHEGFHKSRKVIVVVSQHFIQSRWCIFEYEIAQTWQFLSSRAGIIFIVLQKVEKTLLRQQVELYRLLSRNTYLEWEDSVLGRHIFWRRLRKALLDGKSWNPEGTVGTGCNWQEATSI
# Target sequence (Q99836 whole entry, looked up): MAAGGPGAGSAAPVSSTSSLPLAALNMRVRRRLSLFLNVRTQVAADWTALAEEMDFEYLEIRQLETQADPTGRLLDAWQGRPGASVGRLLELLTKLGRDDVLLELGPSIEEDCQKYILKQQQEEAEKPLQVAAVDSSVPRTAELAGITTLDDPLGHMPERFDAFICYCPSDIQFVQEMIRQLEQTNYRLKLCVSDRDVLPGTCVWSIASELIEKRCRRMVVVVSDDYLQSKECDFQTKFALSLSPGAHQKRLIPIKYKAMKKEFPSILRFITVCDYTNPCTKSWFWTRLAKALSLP
# ABHD5-PLIN5 conf – ABHD5-PLIN5 interaction inhibition, confirmed; shares compounds with ABHD5-PLIN5 inh; biochemical ABHD5-PLIN5 interaction, luminescence; inhibition, % at 4 µM; actives 67% (n = 2,200); AID 651612; in the data active = inhibition above about 23%;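 note: 0% = DMSO vehicle wells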
# HNF4 counter – active in HNF4 split-luciferase counter-screen for ABHD5-PLIN5 inhibitors; shares compounds with ABHD5-PLIN5 inh; HNF4 dimerization, luminescence, biochemical; inhibition, % at 4 µM; actives 77% (n = 2,200); AID 651674;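 active = mean inhibition across replicate wells exceeding the computed hit threshold, cut at about 13% in these data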;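 note: light from luciferase halves that rejoin when HNF4 fusion proteins dimerize; 0% = DMSO only wells and the 100% control is not given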
# NOD2 RIPK2 conf – NOD2-RIPK2 interaction inhibition confirmed | actives 70% (n = 1,200) | inhibition, % at 4.98 µM | CHO cells, NOD2-RIPK2 BLA complementation, CCF4 FRET | shares compounds with NOD2 RIPK2 PPI | AID 624370;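 active = mean inhibition across replicates above a set limit taken from the earlier primary screen, cut at about 21% in these data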;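 note: 0% = DMSO-only wells and the high end = clavulanate BLA-blocked wells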
# NOD2 BLA counter – NOD2-RIPK2 counterscreen BLA reporter activity; inhibition, % at 4.98 µM; AID 624371; shares compounds with NOD2 RIPK2 PPI; actives 57% (n = 1,200); CHO BLA reporter, CCF4 FRET ratio;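 active = mean inhibition above the low-control mean inhibition plus three low-control SD, cut at about 11% in these data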;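 note: 0% = DMSO only wells and 100% = clavulanate high control wells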
# PRMT1 confirm – PRMT1 (human) inhibition, FP confirmation. actives 42% (n = 3,300). inhibition, % at 2.79 µM. recombinant His-PRMT1, activity-based probe fluorescence polarization. AID 687036. shares compounds with PRMT1 FP inh;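 active = mean inhibition across replicates above the hit cutoff derived for the earlier primary screen, cut at about 22% in these data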
# * marks the source's active call; other numbers are inactive results; nt = not tested or not shown; + = active, no number. Compounds with a hit are over-represented: about 2.6% of the library has one in this group of screens.
SMILES,PRMT1 FP inh,NOD2 RIPK2 PPI,TLR9-MyD88 inh,ABHD5-PLIN5 inh,Exocytosis inh,TLR4-MyD88 BLA,NOD2 RIPK2 conf,NOD2 BLA counter,others
CC(=O)Nc1ccc(C2=NNC(=Nc3ccc(S(=O)(=O)N4CCOCC4)cc3)SC2)cc1,60*,-3,-4,75*,-4,nt,nt,nt,ABHD5-PLIN5 conf=59*;HNF4 counter=79*;PRMT1 confirm=86*
CCOC(=O)C1CCCN(C2CC(=O)N(c3ccc(N4C(=O)CC(N5CCCC(C(=O)OCC)C5)C4=O)cc3)C2=O)C1 (stereo not given),15,0,2,0,2,-1,nt,nt,
CCOc1ccccc1NC(=O)COC(=O)C(CC(C)C)N1C(=O)C2CC=CCC2C1=O (stereo not given),-2,4,1,-2,0,0,nt,nt,
CCCCCNC(=O)C(c1cccc2ccccc12)n1c(=O)c(-c2ccco2)nc2ccccc21 (stereo not given),32*,-4,nt,84*,0,nt,nt,nt,ABHD5-PLIN5 conf=82*;HNF4 counter=35*;PRMT1 confirm=14
CCc1cc2c(nc1CC)CCCN2CCOC,8,nt,nt,nt,nt,nt,nt,nt,
O=S(=O)(c1ccccc1)N1CCCc2nc(-c3ccc(Br)cc3)ccc21,0,nt,nt,nt,nt,nt,nt,nt,
CCC(C)CNC(=O)c1oc(=O)c2ccccc2c1-c1ccc(C)cc1 (stereo not given),-2,nt,nt,nt,nt,nt,nt,nt,
O=C(Cn1ccc2ccccc2c1=O)NCCC(=O)N1CCN(c2cccc(Cl)c2)CC1,0,-3,-7,5,0,-4,nt,nt,
CC(=O)Nc1ccc(N2C(=O)CC(Sc3nc4ccccc4s3)C2=O)cc1 (stereo not given),16,-4,-10,3,-3,-2,nt,nt,
Cc1cc(C)c2c(=O)n(CC(=O)Nc3cccc(F)c3)sc2n1,90*,-2,2,44*,33,nt,nt,nt,ABHD5-PLIN5 conf=41*;HNF4 counter=109*;PRMT1 confirm=84*
CCOC(=O)c1cc2c(=O)n3cccc(C)c3nc2n(CC(C)C)c1=NC(=O)c1ccco1,11,3,-3,-24,13,nt,nt,nt,
Cc1ccc(NC(=O)CN2C(=O)N/C(=C/c3ccc(C)o3)C2=O)cc1,76*,-3,7,42*,19,-10,nt,nt,ABHD5-PLIN5 conf=46*;HNF4 counter=88*;PRMT1 confirm=16
CN(C)c1ccc(/C=C2\SC(=O)N(CCc3nnc(N)s3)C2=O)cc1,-8,24*,5,12,4,nt,22*,13*,
Cc1cccc(CS(=O)(=O)c2ncc(Cl)c(C(=O)Nc3nnc(C(C)C)s3)n2)c1,nt,41*,11,52*,21,nt,35*,28*,ABHD5-PLIN5 conf=90*;HNF4 counter=59*
Cc1cc(C)c2c(=O)n(CC(=O)Nc3ccc(Cl)cc3)sc2n1,91*,31*,18,76*,40,nt,36*,6,ABHD5-PLIN5 conf=41*;HNF4 counter=108*;PRMT1 confirm=84*
Nc1nc(Sc2ccc([N+](=O)[O-])c3nonc23)c2[nH]cnc2n1,89*,-7,-14,53*,27,nt,nt,nt,ABHD5-PLIN5 conf=83*;HNF4 counter=110*;PRMT1 confirm=84*
CCCCCc1ccc(-c2n[nH]c(=O)c3ccccc23)cc1,6,nt,nt,nt,nt,nt,nt,nt,
Cc1ccc(NC(=O)Cn2sc3nc(C)cc(C)c3c2=O)c(Cl)c1,79*,21*,9,65*,81*,nt,10,1,ABHD5-PLIN5 conf=10;HNF4 counter=98*;PRMT1 confirm=88*
CCCCCCCCN1C(=O)[C@@H](CC(=O)NCCCOC)C[C@@]2(C(=O)OC)C1=C[C@H](COCc1ccccc1)O[C@@H]2C,-1,nt,nt,nt,nt,nt,nt,nt,
Nc1c(C(=O)c2ccccc2)sc2nsc(SCCN3CCOCC3)c12,6,12,nt,-25,-6,nt,nt,nt,
Cc1ccc(CSc2nnc(-c3ccccc3)n2Cc2ccco2)cc1,8,nt,nt,nt,nt,nt,nt,nt,
O=C1OC(/C(=C\Nc2cc(Cl)ccc2O)[N+](=O)[O-])c2ccccc21 (stereo not given),29*,12,-33,62*,2,-5,nt,nt,ABHD5-PLIN5 conf=15;HNF4 counter=50*;PRMT1 confirm=0
CC1(c2nnnn2Cc2ccccc2)CN(S(C)(=O)=O)CC(=O)N1Cc1cccs1 (stereo not given),-5,nt,nt,nt,nt,nt,nt,nt,
COC(=O)[C@]12C[C@H](CC(=O)N3CCSCC3)C(=O)N(Cc3ccc(Cl)cc3Cl)C1=C[C@H](C(C)C)O[C@@H]2C1CC1,1,nt,nt,nt,nt,nt,nt,nt,
O=C1OC(c2ccccc2)Sc2ccccc21 (stereo not given),19,-7,-3,1,17,nt,nt,nt,
SMILES,PRMT1 FP inh,NOD2 RIPK2 PPI,TLR9-MyD88 inh,ABHD5-PLIN5 inh,Exocytosis inh,TLR4-MyD88 BLA,NOD2 RIPK2 conf,NOD2 BLA counter,others
Cc1ccc(NN2C(=O)C=C(c3ccccc3)C2=O)cc1,35*,84*,nt,92*,67*,-3,86*,1,ABHD5-PLIN5 conf=100*;HNF4 counter=105*;PRMT1 confirm=15
C=CS(=O)(=O)c1sc(Cl)c(N2CCOCC2)c1[N+](=O)[O-],68*,-1,-4,43*,0,8,nt,nt,ABHD5-PLIN5 conf=100*;HNF4 counter=111*;PRMT1 confirm=82*
Cc1ccc(CS(=O)(=O)c2ncc(Cl)c(C(=O)Nc3nnc(C(C)C)s3)n2)cc1,-3,48*,11,57*,-1,nt,45*,31*,ABHD5-PLIN5 conf=87*;HNF4 counter=55*
CCCCNC(=O)C[C@H]1C[C@@]2(C(=O)OC)C(=C[C@H](C(C)C)O[C@@H]2C2CC2)N(Cc2ccccc2)C1=O,-1,nt,nt,nt,nt,nt,nt,nt,
C[C@H]1COc2cccc(NCCO)c2S(=O)(=O)N1,-1,nt,nt,nt,nt,nt,nt,nt,
CN1CCN(C2CC(=O)N(c3ccc4c(c3)OCCO4)C2=O)CC1 (stereo not given),-1,24*,-6,3,1,-4,-1,-2,
C[C@H]1CN([C@@H](C)CO)C(=O)CCCn2cc(nn2)CO[C@@H]1CN(C)S(=O)(=O)c1ccc(F)cc1,-2,nt,nt,nt,nt,nt,nt,nt,
CN(C)CCCN(C(=O)CCOc1ccccc1)c1nc2ccc(F)cc2s1,21,47*,18,32*,55,7,17,0,ABHD5-PLIN5 conf=21;HNF4 counter=100*
CCOC(=O)C1=C(C)N=C2c3ccccc3C(=O)C2C1c1ccc(Cl)cc1 (stereo not given),0,-14,-7,3,13,-12,nt,nt,
O=C(NCc1ccc2c(c1)OCO2)c1nc(S(=O)(=O)Cc2ccccc2)ncc1Cl,25*,36*,0,54*,35,nt,29*,6,ABHD5-PLIN5 conf=87*;HNF4 counter=106*;PRMT1 confirm=17
C=CCOc1ccc(C(=O)/C=C2/C(=O)Nc3ccccc32)cc1,-5,25*,8,67*,13,nt,-1,-2,ABHD5-PLIN5 conf=72*;HNF4 counter=68*
CSC1=N/C(=C\c2ccccc2F)C(=O)S1,9,2,-1,-6,0,-11,nt,nt,
